# Source: PubChem BioAssay
# HT1080 IDH1KD tx – kills HT-1080 cells with IDH1 knockdown | HT-1080 IDH1 knockdown viability, ATP luminescence, 48 h | Potency, µM (doses to about 46.1 µM), without a hit: top-dose activity, negative = toxicity, most hits filed as cytotoxic | 2% of 360,000 active | AID 686971;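 also: potency is read from the fitted curve at half-maximal effect; 0% = DMSO wells and -100% = cell-free medium wells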
#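 After a 2 h attachment period, IDH1KD HT-1080 cells took pin-transferred compound for 48 h at 37 °C; ATP-based luminescence after 10 min room-temperature reagent incubation reported viability.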
# DT40 TDP1 no CPT – qHTS for Inhibitors of human tyrosyl-DNA phosphodiesterase 1 (TDP1): qHTS in cells in absence of CPT; DT40 Tdp1-/- hTDP1 cells, no CPT, ATP luminescence, 48 h; Potency, µM (highest dose often 46.2 µM), for the others: at the highest dose activity change, negative = growth inhibition, usual class: inhibitors; 15% of 420,000 active; also: potency is read from the fitted curve at half-maximal effect; nearly all actives have a fitted effect of over 55% in size
#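 Stably hTDP1-transfected Tdp1-null chicken DT40 cells were treated with library compounds minus camptothecin and grown for at least 48 hr at 37 °C, after which cellular ATP was quantified by luminescence.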
# DT40 TDP1 CPT – growth inhibition of DT40 Tdp1-/-;hTDP1 cells with camptothecin (screen for TDP1 inhibitors). chicken DT40 Tdp1-/-;hTDP1 cells + 20 nM CPT, ATP luminescence, 48 h. Potency, µM (highest dose often 46.2 µM), without a hit: at the highest dose activity change, negative = growth inhibition, hits mostly inhibitors. 12% of 420,000 active. AID 686979; also: potency is read from the fitted curve at half-maximal effect; nearly all actives have a fitted effect of over 55% in size
#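 Cell growth measured by CellTiter-Glo luminescence after a minimum 48 h, 37 C compound exposure with 20 nM CPT in Tdp1-knockout DT40 cells stably expressing hTDP1, seeded 400/well; qHTS titration format.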
# HT1080-NT tox – kills 2HG-producing HT-1080-NT fibrosarcoma cells | Potency, µM (titrated, usually from 46.1 µM), for inactives: at the highest dose activity, negative = less viability, actives largely listed as cytotoxic | HT-1080-NT fibrosarcoma viability, CellTiter-Glo ATP luminescence, 48 h | 1.6% of 360,000 active;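 also: NT is the 2HG producing partner of a matched IDH1 knockdown line; potency is read from the fitted curve at half-maximal effect; 0% = DMSO-treated cells and -100% = media-only wells without cells; nearly all actives have a fitted effect of over 55% in size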
#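 Compounds were tested in concentration-response format on HT-1080-NT cells for 48 hours at 37 degrees C. Cell viability came from CellTiter-Glo luminescence; curves were classified by r2, response magnitude and activity.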
# IL1B secr inh – blocks inflammasome-driven IL-1 beta release; THP-1 LPS/ATP IL-1B secretion, AlphaLISA, 16 h; hits give low values; activity change, % at 57.5 µM; 4.7% of 360,000 active; AID 743279; in the data active = activity change below about -50%; inconclusive = mostly about -30% to -49%
#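 Secreted IL-1B measured by AlphaLISA bead assay after 16 h compound exposure of THP-1 cells; compounds (final up to 57.5 uM) added 1 h before LPS (250 ng/mL) and ATP (1.25 mM) stimulation; lower signal means less secretion.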
# The depositor's hits bear a star; ? = inconclusive; . = no result given; ! = not confirmed by another sample; [ ] = remark or other dose. An excerpt weighted towards active compounds, which were near 19% of everything screened. Unless noted, calls follow the shape of the dose curve; as a rule, active = well fitted curve in the direction sought with a large enough effect; inconclusive = small, poorly fitted or top-dose-only effect, or another doubt; inactive = no such curve, though single readings can be large; an effect the other way counts as inactive or inconclusive. Unless noted, % is scaled to controls: 0 for no effect and ±100 for the full control effect.
SMILES,HT1080 IDH1KD tx,DT40 TDP1 no CPT,DT40 TDP1 CPT,HT1080-NT tox,IL1B secr inh
Cn1ccc2c(-c3ccc(C(F)(F)F)cc3)cc3c(c21)C1CCC3O1 (centres undefined),?,16.4µM*,23.1µM*,?,4.1
c1ccc2c(CNCCN3CCOCC3)cccc2c1,3.4%[9.24 µM],-25.0%,-10.8%,9.0%,3.3
COc1ccccc1NC(=O)c1cccc(N2C(=O)C3C4C=CC(C4)C3C2=O)c1 (centres undefined),-9.6%,1.9%,-16.1%,1.6%,49.4
COc1ccc(C)cc1NC(=O)CCCN1C(=O)C(c2ccccc2)Oc2cccnc21 (centres undefined),-5.1%,?,?,0.2%,-17.2
COc1cc(OC)c(Nc2nc3ccc(C(=O)c4ccccc4)cc3n3c(C)nnc23)cc1Cl,.,-0.1%,11.7%,.,.
COc1ccc(C(=O)NCc2ccc3c(c2)CCN3C(=O)c2cccc(C)c2)cc1OC,.,-0.8%,-9.3%,.,.
CCO[C@H]1OC(C(=O)N2CCCCCCC2)=C[C@@H](c2coc3ccccc3c2=O)[C@@H]1CCCO,7.5%,?,?,9.6%,-23.8
Cc1cnc(C)c(-c2cccc3c2OC(CNC(=O)/C=C/c2ccncc2)C3)n1 (centres undefined),.,?,-6.2%[9.04 µM],.,.
CC(C)(C)NC(=O)c1cc(NC(=O)c2cccs2)cc(NC(=O)c2cccs2)c1,-15.3%,20.6µM*,?,-17.6%,-9.0
COc1ccccc1N(C(=O)c1csnn1)C(C(=O)NC1CCCC1)c1ccccc1 (centres undefined),9.9%,-13.4%,8.1%,10.5%,0.8
CC(C)(C)NC(=O)CSc1nc2ccc(NC(=O)CSc3nnc(N)s3)cc2s1,-2.2%,9.2µM*,20.6µM*,1.6%,-8.3
Cc1occc1C(=O)NNC(=S)Nc1cccc([N+](=O)[O-])c1,?,23.1µM*,?,?,28.7
COc1ccc(NC(=O)CCCN2C(=O)/C(=C\c3ccco3)SC2=S)cc1,?,16.4µM*,?,-26.3%,-70.6*
O=S(=O)(NCCc1csc(-c2ccc(F)cc2)n1)c1ccc(F)cc1F,.,20.6µM*,16.4µM*,.,.
C[C@@H](N)C(=O)NC[C@H]1CC[C@H](C(=O)N[C@@H](Cc2ccccc2)C(=O)O)CC1,0.4%,6.5%,-19.6%,5.2%,-1.4
Cc1ccc(Cn2c(=O)n(-c3cc(C)cc(C)c3)c(=O)c3oc4ccccc4c32)cc1,.,23.1µM*,?,.,.
CC(C)N1CCC(=NNc2ccc(S(=O)(=O)N3CCOCC3)cc2[N+](=O)[O-])CC1,0.2%,?,-21.5%,-0.6%,4.3
Oc1oc(C=Nc2ccc(F)cc2F)c2ccccc12,14.8%,-25.0%,-20.3%,21.1%,13.2
CC(=O)Nc1ccc(S(=O)(=O)NCCS(=O)(=O)N2CCN(c3ccccc3F)CC2)cc1,-1.1%,20.6µM*,16.4µM*,-4.2%,22.7
Cc1ccc(S(=O)(=O)CCC(=O)Nc2ccc(OC(F)(F)F)cc2)cc1,.,?,20.6µM*,.,.
Cn1c(=O)[nH]c(=O)c2c1nc(NC1CCCCC1)n2Cc1ccccc1,0.2%[9.24 µM],?,?,9.5%,-6.9
CC1(C(=O)NCC2CC2)Cc2c(-c3cccc(C(F)(F)F)c3)ccnc2O1 (centres undefined),20.6µM*,5.8µM*,5.8µM*,?,0.0
CCCCCNC(=O)C(c1ccncc1)n1c(=O)c(-c2ccccc2)nc2ccccc21 (centres undefined),-3.6%,?,?,-1.3%,-12.2
CCOC(=O)c1c(C)n(C)c2c1cc(OC(C)=O)c1ccccc12,13.2%,?,0.8%,?,29.3
O=S(=O)(c1ccc(Cl)cc1)N1CCN(c2nc(-c3ccccc3)nc3ccccc23)CC1,.,10µM*,?,.,.
SMILES,HT1080 IDH1KD tx,DT40 TDP1 no CPT,DT40 TDP1 CPT,HT1080-NT tox,IL1B secr inh
COc1cccc2sc(N(C)c3ccccc3)nc12,-4.2%,0.7%,3.0%,-0.4%,-1.9
COc1ccc(-c2nc(SCC(=O)c3ccc(OC)c(Br)c3)n[nH]2)cc1,.,23.1µM*,?,.,.
COc1ccccc1C(O)c1ncc(-c2ccccc2C)[nH]1 (centres undefined),25.6%,-17.2%,-10.7%,?,22.3
COc1cc(OC)c(C2Nc3ccccc3NC3=C2C(=O)CC(C)(C)C3)cc1OC (centres undefined),10.7%,8.2%,-3.7%,1.3%,0.0
COc1cc(O)c2c(=O)cc(-c3ccccc3)oc2c1,1.2%,?,?,-5.1%,?
COc1ccccc1-c1nc(SCC(=O)Nc2ccccc2)n[nH]1,-9.3%,-20.3%,-24.3%,-1.4%,0.0
Cc1cccc(N2CCN(C(c3ccccc3)c3nnc(-c4ccccc4F)o3)CC2)c1C (centres undefined),.,23.1µM*,14.6µM*,.,.
Oc1c(Br)cc(Br)cc1CNc1nccs1,-16.2%,-7.4%,-20.7%,-13.5%,10.0
CCOc1ccccc1NC(=O)c1cccc(NC(=O)CC(c2ccccc2)c2ccccc2)c1,4.5%,25.9µM*,23.1µM*,5.4%,-10.9
O=C(NCc1cccnc1)c1cc(C2CCCCN2S(=O)(=O)Cc2ccccc2)on1 (centres undefined),1.0%,-14.7%,-14.4%,11.2%,-19.1
O=C(c1ccc(N2CCCCC2)c([N+](=O)[O-])c1)N1CCOCC1,17.8%,-12.8%,2.3%,26.6%,-9.1
COc1ccccc1S(=O)(=O)N1CCN(S(=O)(=O)c2ccccc2C#N)CC1,-3.6%,-10.5%,-11.0%,8.7%,-12.4
O=C(Nc1cccc(Cl)c1)c1nc[nH]c1C(=O)N1CCN(c2ccccc2)CC1,11.6%,0.1%,-26.3%,10.3%,17.9
CC(=O)NC12CC3CC(C1)CC(C(=O)Oc1ccc(N(C)S(=O)(=O)c4cc(C)ccc4C)cc1)(C3)C2,-10.5%,16.4µM*,?,-23.7%,-24.7
O=C(O)/C=C/C(=O)c1c(-c2ccccc2)[nH]c2ccccc12,-1.3%,?,?,-3.3%,8.6
O=C1N(C2CCCC2)C[C@@H]2C[C@@H](c3cn[nH]c3-c3ccc(Cl)cc3)N3CCC[C@@]123,-7.3%,?,?,-7.8%,-64.3*
CC1=CC(C)(C)N(S(=O)(=O)c2ccc(C)cc2)c2cc(C)ccc21,1.26µM*,5.17µM*,5.8µM*,1µM*,36.5
Cc1ccc(NC(=O)CSc2nc(=O)n(CCCN3CCOCC3)c3c2CCCC3)cc1F,-10.6%,-17.6%,1.3%,-6.9%,-85.2*
COc1cc(OC)cc(C(=O)NCC2CCCN(Cc3cccc(C(C)=O)c3)C2)c1 (centres undefined),-1.0%,-10.1%,-11.3%,-7.1%,8.1
CCc1cc2cc3c(cc2nc1SCC(=O)N1CCN(C(=O)c2ccco2)CC1)OCO3,-14.3%,?,?,-7.3%,?
CN(C)c1ccc(/C=C/c2ccc3ccccc3n2)cc1,?,11.6µM*,18.4µM*,?,27.5
CCC1CCCCN1S(=O)(=O)c1ccc(C(=O)N(CCCN(C)C)c2nc3cc4c(cc3s2)OCO4)cc1 (centres undefined),?,?,16.4µM*,?,-80.3*
Cc1cc(C)cc(C(=O)NN2CCN(C)CC2)c1,21.0%,?,?,13.6%,0.8
